Screens (PubChem BioAssay)
PABP polyA inh – PABP poly(A) RNA binding inhibitors, primary screen, biochemical, fluorescence polarization, uHTS; hit rate 1% among 290,000; calls only at 35 µM; Polyadenylate-binding protein 1 (Homo sapiens), P11940;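 note: calls also rest on retests at 20 µM and on dose response follow-up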
A3A deaminase – APOBEC3A ssDNA deaminase inhibitors, primary screen, selectivity assay for APOBEC3G inhibitor project, biochemical, FAM/TAMRA oligo cleavage fluorescence; hit rate 0.41% among 330,000; DNA dC->dU-editing enzyme APOBEC-3A (Homo sapiens), P31941; AID 493011, 2011; recombinant A3A, FAM/TAMRA ssDNA deamination fluorescence; inhibition, % at 20 µM;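 active = at least 40% inhibition at 20 µM here, with at most 30% in a related deaminase screen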
Target sequence (P31941 whole entry, looked up): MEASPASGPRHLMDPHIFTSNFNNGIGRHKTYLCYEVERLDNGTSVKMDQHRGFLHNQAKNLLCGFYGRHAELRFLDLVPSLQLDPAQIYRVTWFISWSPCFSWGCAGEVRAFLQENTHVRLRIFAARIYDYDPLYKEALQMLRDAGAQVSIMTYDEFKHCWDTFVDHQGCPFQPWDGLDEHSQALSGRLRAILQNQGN
APOBEC3G inh – APOBEC3G DNA deaminase inhibitors, primary screen, biochemical, fluorescence, single-stranded DNA substrate, uHTS; inhibition, % at 20 µM; hit rate 0.28% among 330,000; recombinant A3G, ssDNA deamination FAM/TAMRA fluorescence;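 active = inhibition of at least 40% at 20 µM, with no more than 30% in the related APOBEC3A deaminase screen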
PHOSPHO1 block – PubChem AID 1565 | Phosphoethanolamine/phosphocholine phosphatase (Homo sapiens), Q8TCT1 | recombinant PHOSPHO1, absorbance phosphatase assay | inhibition, % at 13.3 µM | hit rate 1.1% among 290,000; in the data active = inhibition above about 60%
Target sequence (Q8TCT1 whole entry, looked up): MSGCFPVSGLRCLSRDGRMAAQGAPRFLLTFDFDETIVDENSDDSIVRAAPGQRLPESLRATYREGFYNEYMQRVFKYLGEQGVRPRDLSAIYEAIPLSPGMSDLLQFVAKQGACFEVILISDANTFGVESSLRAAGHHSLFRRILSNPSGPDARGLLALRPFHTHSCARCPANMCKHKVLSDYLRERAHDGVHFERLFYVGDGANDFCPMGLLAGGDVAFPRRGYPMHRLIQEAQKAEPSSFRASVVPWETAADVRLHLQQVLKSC
MLLE-PAM2 inh – inhibitors of PABP1 MLLE–PAM2 peptide binding, primary screen, biochemical, fluorescence polarization, FITC-PAM2, GST-MLLE | inhibition, % at 20 µM | hit rate 0.36% among 360,000; in the data active = inhibition above about 35%, passing the limit was not always enough
eIF4H FP inh – human eIF4H binding inhibitors, primary screen, translation initiation inhibitor project, biochemical, uHTS, fluorescence polarization. Eukaryotic translation initiation factor 4H (Homo sapiens), Q15056. eIF4H fluorescence polarization binding assay. inhibition, % at 35 µM. hit rate 0.94% among 290,000;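 note: calls also rest on retests at 20 µM and on dose response follow-up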
Each line names hits and unclear results; the compound was inactive in the other large screens. Hits are enriched below; roughly 2.6% of the tested compounds scored in any of these assays. Unless noted, the rule behind the calls is not given here.

CCOC(=O)C1CSc2[nH]c(=O)sc2C1c1ccccc1 (stereo unspecified)	PHOSPHO1 block 92.8
NC(=O)c1cc(C(=O)c2ccc(Cl)cc2Cl)c[nH]1	PHOSPHO1 block 64
CC1(c2ccccc2)NC(=S)N2C1NC(=S)N2c1ccccc1 (stereo unspecified)	PHOSPHO1 block 61
Cc1cc(C(=O)CSc2nnc(-c3ccc(F)cc3)o2)c(C)n1CC1CCCO1 (stereo unspecified)	PHOSPHO1 block 100
COc1cc(/C=N\NC(=O)c2cccc(Cl)c2)ccc1Oc1ccc([N+](=O)[O-])cn1	none
Cc1cc(C)cc(NC(=O)c2sc3nc(C)cc(C)c3c2N)c1	none
Cn1nnc(NC(=S)NC(=O)c2cccc3c(Br)cccc23)n1	MLLE-PAM2 inh 40
c1csc(-c2nn3c(Cn4nnc5ccccc54)nnc3s2)c1	none
CN1C(=O)NC(=O)C1c1ccccc1 (stereo unspecified)	none (no result: PABP polyA inh, A3A deaminase, APOBEC3G inh, PHOSPHO1 block, eIF4H FP inh)
CCn1c(COc2cccc(C)c2C)nnc1SCC(=O)N1CCN(c2ccc(OC)cc2)CC1	PHOSPHO1 block 74
COc1ccc(-n2nnnc2CNC(=O)c2c(-c3ccccc3Cl)noc2C)cc1	none (no result: PABP polyA inh, A3A deaminase, APOBEC3G inh, PHOSPHO1 block, eIF4H FP inh)
COc1ccc(C2c3sc(=O)[nH]c3SCC2C(N)=O)cc1 (stereo unspecified)	none
Cc1nc2ccc(S(=O)(=O)NCC(=O)NCCc3ccc(Cl)cc3)cc2s1	PHOSPHO1 block 70.0
Fc1cccc(-n2c(-c3ccco3)nc3nc4ccccc4nc32)c1	PABP polyA inh active
O=C(CCc1ccccc1)NC(=S)Nc1ccc(S(=O)(=O)N2CCOCC2)cc1	MLLE-PAM2 inh 44.1
CCOC(=O)[C@@H]1[C@H]2COc3cc(OC)ccc3[C@H]2N2C(=O)N(c3ccc(C(F)(F)F)cc3)C(=O)[C@@]12C	none
CCOC(=O)C1CCN(C(=O)CN2C(=O)CSc3ccc(S(=O)(=O)N4CCOCC4)cc32)CC1	none (no result: PABP polyA inh, eIF4H FP inh)
CCCCN1CC(COCc2ccccc2)Oc2cccc(OCCN3C(=O)[C@@H]4[C@H](C3=O)C3C=C[C@H]4C3)c2S1(=O)=O (stereo partly specified)	none (no result: PABP polyA inh, A3A deaminase, APOBEC3G inh, PHOSPHO1 block, eIF4H FP inh)
CCC(=O)Nc1cc(NC(=O)CSc2ncc(-c3ccc(F)cc3)n2Cc2ccco2)ccc1C	PHOSPHO1 block 71.5
O=C(/C=C/c1ccc(OCCCF)cc1)Nc1ccnc(-c2ccncc2)n1	none
CNC(=S)N/N=C/c1ccc(N(C)C)cc1	PHOSPHO1 block 61
CC(=O)Nc1nnc(SCC(=O)Nc2nc(C)cs2)s1	none
CCOC(=O)N1CCC(NC(=O)c2ccc3c(c2)N(CC)CCS3)CC1	MLLE-PAM2 inh 38 (no result: PABP polyA inh, PHOSPHO1 block, eIF4H FP inh)
Cc1ccc(-n2c(-c3ccco3)nc3nc4ccccc4nc32)cc1F	none
CCCc1nc(SCC(=O)N2CCCCCC2)c2c(=O)n(C)c(=O)n(C)c2n1	none (no result: A3A deaminase, APOBEC3G inh, MLLE-PAM2 inh)
CS(=O)(=O)N1CCN(c2ccc([N+](=O)[O-])c(NCc3ccc(Cl)cc3)c2)CC1	PABP polyA inh active, eIF4H FP inh active
CC1=C(C(=O)N(C(C)C)C(C)C)CC(CC(=O)NCc2cccc3ccccc23)C(=O)N1Cc1ccccc1 (stereo unspecified)	none (no result: PABP polyA inh, A3A deaminase, APOBEC3G inh, PHOSPHO1 block, eIF4H FP inh)
C=CCN(c1ccccc1OC)S(=O)(=O)c1cccc(C(=O)NCC(c2ccc(OC)cc2)N2CCCC2)c1 (stereo unspecified)	none (no result: PABP polyA inh, A3A deaminase, APOBEC3G inh, PHOSPHO1 block, eIF4H FP inh)
O=C(O)c1ccc2c(c1)C(=O)N(CCc1ccccc1)C2=O	none
O=C(N/N=C/c1ccc([N+](=O)[O-])o1)c1cc(-c2ccncc2)nc2ccccc12	PABP polyA inh active, eIF4H FP inh 68
COC(=O)c1ccc(CSc2nc3c(c(=O)[nH]2)CCC3)cc1	none (no result: PABP polyA inh, A3A deaminase, APOBEC3G inh, PHOSPHO1 block, eIF4H FP inh)
CC(C)c1onc(C(=O)N2CCN(C(c3ccccc3)c3ccccc3)CC2)c1[N+](=O)[O-]	none
Cc1cccn2c(=O)c3cc(C#N)c(=NC(=O)c4cccs4)n(CC(C)C)c3nc12	none
Cc1ccc2[nH]c(=O)c(C(c3nnnn3CC3CCCO3)N3CCCc4ccccc43)cc2c1 (stereo unspecified)	PHOSPHO1 block 86
Cc1ccc(NC(=O)Cn2cc(C(=O)C3CC3)c3ccccc32)c(C)c1	none
CCOc1ccccc1N1CCN(C(=O)c2ccc3[nH]c4c(c3c2)CCCC4)CC1	none
C/C(=N\NC(=O)c1ccccc1O)c1cccc(NC(=O)c2ccccc2)c1	none
